The whole screen tested about 310,000 compounds, of which about 14,000 (4.5%) showed an effect of 50% or more. The effect is printed as a negative number. The entries come from a sample that favours strong results as a whole.
These compounds were tested against human ether-à-go-go-related gene (hERG) potassium channel (human, UniProt Q12809) (assay: primary screen, population patch clamp on CHO cells stably expressing hERG; higher = less effect of the substance).
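Further: peak tail current of the secondary pulse compared with the same well before compound.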

Chain of human ether-à-go-go-related gene (hERG) potassium channel (Q12809 whole entry, looked up): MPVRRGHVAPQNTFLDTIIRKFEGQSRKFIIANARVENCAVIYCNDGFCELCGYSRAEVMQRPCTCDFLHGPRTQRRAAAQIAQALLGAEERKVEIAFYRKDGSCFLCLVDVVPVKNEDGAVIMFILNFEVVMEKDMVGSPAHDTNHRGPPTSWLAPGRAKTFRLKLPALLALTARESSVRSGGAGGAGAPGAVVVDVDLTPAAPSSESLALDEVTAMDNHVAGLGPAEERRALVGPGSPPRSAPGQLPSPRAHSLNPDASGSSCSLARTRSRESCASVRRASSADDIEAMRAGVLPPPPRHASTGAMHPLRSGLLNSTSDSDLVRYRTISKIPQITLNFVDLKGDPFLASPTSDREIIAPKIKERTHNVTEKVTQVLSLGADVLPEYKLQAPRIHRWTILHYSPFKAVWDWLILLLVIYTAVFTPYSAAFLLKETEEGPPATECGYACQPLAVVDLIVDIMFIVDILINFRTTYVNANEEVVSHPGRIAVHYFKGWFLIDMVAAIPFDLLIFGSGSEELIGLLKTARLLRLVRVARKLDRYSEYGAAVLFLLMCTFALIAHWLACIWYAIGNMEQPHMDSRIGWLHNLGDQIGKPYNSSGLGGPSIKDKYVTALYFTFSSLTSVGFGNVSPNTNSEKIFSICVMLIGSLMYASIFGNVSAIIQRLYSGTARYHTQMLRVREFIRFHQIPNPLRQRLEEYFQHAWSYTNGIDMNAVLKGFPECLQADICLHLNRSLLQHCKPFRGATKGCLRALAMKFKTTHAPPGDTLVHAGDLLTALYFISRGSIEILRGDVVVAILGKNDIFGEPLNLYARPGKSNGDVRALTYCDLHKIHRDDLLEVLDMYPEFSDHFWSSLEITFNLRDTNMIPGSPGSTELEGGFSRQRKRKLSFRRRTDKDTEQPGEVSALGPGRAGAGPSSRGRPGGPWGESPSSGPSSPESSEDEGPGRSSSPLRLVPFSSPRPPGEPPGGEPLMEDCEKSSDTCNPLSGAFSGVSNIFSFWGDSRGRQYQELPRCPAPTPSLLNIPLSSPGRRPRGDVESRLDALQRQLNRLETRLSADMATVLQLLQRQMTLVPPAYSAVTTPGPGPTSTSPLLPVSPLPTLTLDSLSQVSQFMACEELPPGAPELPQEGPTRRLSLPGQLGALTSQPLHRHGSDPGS

Question: `COc1ccc2oc(=O)c(C(=O)N3CCCc4ccccc43)cc2c1` was tested. Which “hERG current change (%, negative = inhibition) at 10uM” value did it give?
Answer: -63.1%

Question: For `O=C(Nc1cccc(-c2cscn2)c1)C1CCN(Cc2ccc(CO)o2)CC1`, which “hERG current change (%, negative = inhibition) at 10uM” value is on record?
Answer: -3.02%

Question: With `O=C(CN1CCc2ccccc2C1)NCC(=O)Nc1ccc(F)cc1` as the compound, how does the “hERG current change (%, negative = inhibition) at 10uM” value read?
Answer: 13.5%

Question: `O=C1CC(c2ccco2)CC(O)=C1C=NCCN1CCNCC1` (stereo not drawn) was tested. Which “hERG current change (%, negative = inhibition) at 10uM” value did it give?
Answer: 2.1%

Question: Which “hERG current change (%, negative = inhibition) at 10uM” value does the source give for `CN(C)c1ccc(-c2sc(Nc3ccccc3)n[n+]2-c2ccc(F)cc2)cc1.[Cl-]` here?
Answer: -73.1%

Question: How did the “hERG current change (%, negative = inhibition) at 10uM” value turn out when `Cc1ccc(Cn2c(C)cc3c(c2=O)C(c2cccs2)C(C#N)=C(N)O3)cc1` (stereo not drawn) was run?
Answer: 15.8%

Question: Which “hERG current change (%, negative = inhibition) at 10uM” value does the source give for `CCOc1ccc(S(=O)(=O)N2CCC(C(=O)NCc3cccnc3)CC2)cc1` here?
Answer: -27.1%

Question: `CC(=O)c1cc(CN2CCN(C3CCN(C(C)C)CC3)C(CCO)C2)cs1` (stereo not drawn) was tested. Which “hERG current change (%, negative = inhibition) at 10uM” value did it give?
Answer: -3.56%

Question: With `CSc1ccccc1NC(=O)CN1CCCCC1` as the compound, how does the “hERG current change (%, negative = inhibition) at 10uM” value read?
Answer: 8.96%

Question: With `CC(C)CN(CC(C)C)CC(O)CN(c1ccccc1)S(=O)(=O)c1ccccc1[N+](=O)[O-]` (stereo not drawn) as the compound, how does the “hERG current change (%, negative = inhibition) at 10uM” value read?
Answer: -51.5%

Question: With `CSc1cccc(N2CC(C(=O)NCCN3C(=O)S/C(=C\c4cccnc4)C3=O)CC2=O)c1` (stereo not drawn) as the compound, how does the “hERG current change (%, negative = inhibition) at 10uM” value read?
Answer: -68.3%

Question: For `Cn1cc(S(=O)(=O)N2CCOCC2)cc1C(=O)Nc1ccc(Cl)cc1`, which “hERG current change (%, negative = inhibition) at 10uM” value is on record?
Answer: -51%

Question: For `O=C(Nc1cccc(NC(=O)c2ccc(Br)cc2)c1)c1ccccc1`, which “hERG current change (%, negative = inhibition) at 10uM” value is on record?
Answer: 18%

Question: Which “hERG current change (%, negative = inhibition) at 10uM” value does the source give for `Cc1cc(C)n(-c2nnc(N3CCN(c4ccccc4)CC3)nn2)n1` here?
Answer: -16%

Question: Which “hERG current change (%, negative = inhibition) at 10uM” value does the source give for `CCOC(=O)CN(C(=O)CNC(=O)c1ccco1)C(C(=O)NC1CCCCC1)c1cccnc1` (stereo not drawn) here?
Answer: 12.2%

Question: For `Cl.OCCNCc1ccc(OCc2ccc(Cl)cc2Cl)cc1`, which “hERG current change (%, negative = inhibition) at 10uM” value is on record?
Answer: -45.8%

Question: How did the “hERG current change (%, negative = inhibition) at 10uM” value turn out when `Cc1ccc(NC(=O)c2ccc(Cl)c(S(=O)(=O)N3CCCCC3)c2)nc1` was run?
Answer: -23.4%

Question: `CC1CCCCN1S(=O)(=O)c1ccc(S(=O)(=O)N2CCCC2)cc1` (stereo not drawn) was tested. Which “hERG current change (%, negative = inhibition) at 10uM” value did it give?
Answer: 5.9%

Question: `O=c1c2cc(NC(=S)NC3CCN(Cc4ccccc4)CC3)ccc2nc2n1CCCCC2` was tested. Which “hERG current change (%, negative = inhibition) at 10uM” value did it give?
Answer: -10.4%

Question: `CC(=O)c1cc(CN2CCN(CCC(C)C)C(CCO)C2)cs1` (stereo not drawn) was tested. Which “hERG current change (%, negative = inhibition) at 10uM” value did it give?
Answer: -5.53%

Question: Which “hERG current change (%, negative = inhibition) at 10uM” value does the source give for `S=C(Nc1cccc(Cl)c1)N(CCCN1CCCC1)Cc1cccn1Cc1ccc(Cl)cc1` here?
Answer: -22.7%

Question: Which “hERG current change (%, negative = inhibition) at 10uM” value does the source give for `CC1CC(C)CN(C(=O)c2ccncc2)C1` (stereo not drawn) here?
Answer: 10.1%

Question: With `CN(Cc1cccnc1)C(=O)CNC(=O)c1ccc(Cl)cc1Cl` as the compound, how does the “hERG current change (%, negative = inhibition) at 10uM” value read?
Answer: -17.2%

Question: How did the “hERG current change (%, negative = inhibition) at 10uM” value turn out when `O=C1C2C3C=CC(C3)C2C(=O)N1/N=C/c1cn(Cc2ccc(F)cc2)c2ccccc12` (stereo not drawn) was run?
Answer: 5.84%

Question: How did the “hERG current change (%, negative = inhibition) at 10uM” value turn out when `O=c1[nH]c(=S)n(CCC2=CCCCC2)c(O)c1C=NCc1cccnc1` was run?
Answer: -0.946%

Question: With `O=C(N/N=C/c1c[nH]c2ccc(Br)cc12)c1ccn(Cc2ccc(Cl)cc2Cl)n1` as the compound, how does the “hERG current change (%, negative = inhibition) at 10uM” value read?
Answer: 6.95%

Question: How did the “hERG current change (%, negative = inhibition) at 10uM” value turn out when `CC(C)C(CCNCc1ccccn1)c1ccc(Cl)cc1` (stereo not drawn) was run?
Answer: -41.6%

Question: How did the “hERG current change (%, negative = inhibition) at 10uM” value turn out when `CCN(CC)CCn1c2ccccc2c2cnc(N)c(C#N)c21` was run?
Answer: -60.5%

Question: For `Cc1ccc(NC(=O)O/N=C/c2cccc([N+](=O)[O-])c2)cc1`, which “hERG current change (%, negative = inhibition) at 10uM” value is on record?
Answer: -15.8%

Question: Which “hERG current change (%, negative = inhibition) at 10uM” value does the source give for `Cc1cc(C)nc(/N=C2\NC(=O)CC(C(=O)O)N2c2ccc(Cl)cc2)n1` (stereo not drawn) here?
Answer: 14.9%

Question: With `NC(=O)CC(NC(=O)c1ccccc1)c1ccc(NCC2CC2)c([N+](=O)[O-])c1` (stereo not drawn) as the compound, how does the “hERG current change (%, negative = inhibition) at 10uM” value read?
Answer: -35.3%

Question: `O=C(CC(c1ccccc1)c1cc(Cl)ccc1O)NCCCN1CCOCC1` (stereo not drawn) was tested. Which “hERG current change (%, negative = inhibition) at 10uM” value did it give?
Answer: -50%

Question: How did the “hERG current change (%, negative = inhibition) at 10uM” value turn out when `Cc1ccc(S(=O)(=O)NCC(=O)OCC(=O)Nc2cccc(S(=O)(=O)NC3=NCCCCC3)c2)cc1C` was run?
Answer: -1.1%

Question: `Cc1ccc(CN2CCC(n3nccc3NC(=O)CCOc3ccccc3)CC2)o1` was tested. Which “hERG current change (%, negative = inhibition) at 10uM” value did it give?
Answer: -20.7%

Question: With `O=C(NCCc1ccco1)C(=O)NCC1CCCN1S(=O)(=O)c1ccccc1` (stereo not drawn) as the compound, how does the “hERG current change (%, negative = inhibition) at 10uM” value read?
Answer: -33.5%

Question: Which “hERG current change (%, negative = inhibition) at 10uM” value does the source give for `Cc1ccc(S(=O)(=O)N(C)C)cc1NC(=O)C(C)Sc1ccccc1` (stereo not drawn) here?
Answer: -6.74%

Question: With `COc1ccc(N(C(=O)Cn2nnc(-c3ccc(F)cc3)n2)C(C)C(=O)NC2CCCC2)cc1` (stereo not drawn) as the compound, how does the “hERG current change (%, negative = inhibition) at 10uM” value read?
Answer: -22%

Question: With `O=C(COc1ccc(Br)cc1)N1CCN(C2CCCC2)CC1` as the compound, how does the “hERG current change (%, negative = inhibition) at 10uM” value read?
Answer: -63.6%

Question: Which “hERG current change (%, negative = inhibition) at 10uM” value does the source give for `Cc1cc(C(C)(C)C)oc1C(=O)OCC(=O)NC1CCCCC1` here?
Answer: 0.649%

Question: With `CCN1CCN(c2ccc([N+](=O)[O-])cc2C(=O)c2ccc(Cl)cc2)CC1` as the compound, how does the “hERG current change (%, negative = inhibition) at 10uM” value read?
Answer: -72.8%

Question: With `CCN(CC)S(=O)(=O)c1ccc(-c2nnc(SCc3nnc(-c4ccccc4)o3)o2)cc1` as the compound, how does the “hERG current change (%, negative = inhibition) at 10uM” value read?
Answer: 7.63%

Question: How did the “hERG current change (%, negative = inhibition) at 10uM” value turn out when `Cc1ccc(C(=O)COC(=O)CCC(=O)NC2CCCCC2)cc1C` was run?
Answer: 14.8%

Question: For `COc1ccc2sc(N(CCN(C)C)C(=O)c3ccc4ccccc4c3)nc2c1.Cl`, which “hERG current change (%, negative = inhibition) at 10uM” value is on record?
Answer: -0.0157%

Question: `OCCN1CCN(Cc2cc(Br)cc(Br)c2O)CC1` was tested. Which “hERG current change (%, negative = inhibition) at 10uM” value did it give?
Answer: -60.8%

Question: Which “hERG current change (%, negative = inhibition) at 10uM” value does the source give for `CN1CCN(c2ccncc2S(=O)(=O)N2CCCCC2)CC1` here?
Answer: 14.7%
